Screening data from PubChem.
ER stress death: protection against thapsigargin ER stress killing – CSM14.1 cells, ATP luminescence, primary screen | CSM14.1 thapsigargin ER stress survival | relative survival (cellular ATP), % at 15 µg/mL (by protocol) | 48,000 tested, 0.33% active | AID 1010, 2008;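 active = survival measured by cellular ATP above 50% at 15 µg/ml in the first screen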;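 also: cell death triggered by about 15 µM thapsigargin; ATP read 24 h after thapsigargin was added; plate controls were thapsigargin with DMSO for no effect and DMSO without thapsigargin for full effect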
* marks the source's active call; other numbers are inactive results. This is one part of a sample in which hits are shown more often than they occur.

SMILES	ER stress death
COc1ccc(C2Nc3ccccc3NC3=C2C(=O)CC(c2ccccc2)C3)cc1 (stereo not drawn)	22
COc1ccc(C2CC(=O)C3=C(C2)Nc2ccccc2NC3c2ccc(OC)c(OC)c2)cc1 (stereo not drawn)	12
O=C(O)/C(=C\c1cccc([N+](=O)[O-])c1)NC(=O)c1ccccc1	3
CC(C)COc1ccc(C(=O)N/C(=C/c2ccccc2)C(=O)NCC(=O)OCc2ccccc2)cc1	80*
COC(=O)/C(=C\C=C\N(C)c1ccccc1)C(C)=O	-5
Cc1ccc(C(=O)N2CCN(Cc3ccccc3)CC2)cc1	1
O=C(Nc1cccc(Br)c1)c1cccs1	5
CCCOC(=O)C1=C(C)NC2=C(C(=O)CC(c3ccc(OC)cc3)C2)C1c1ccc(OCc2ccccc2)c(OC)c1 (stereo not drawn)	6
O=C1CC(c2ccccc2)CC2=C1C(c1ccc(O)cc1)Nc1ccc(C(=O)c3ccccc3)cc1N2 (stereo not drawn)	106*
CCOc1ccc(C(=O)NCc2cccs2)cc1OCC	1
O=C(c1ccc(F)cc1)N1CCN(Cc2cccc(Oc3ccccc3)c2)CC1	32
COc1ccc(C2Nc3ccccc3NC3=C2C(=O)CC(c2ccccc2)C3)cc1Br (stereo not drawn)	29
Cc1noc(NS(=O)(=O)c2ccc(NC(=O)c3ccc(Cl)s3)cc2)c1C	9
Cc1ccc(C(=O)Nc2ncccn2)o1	-5
O=C1CSC(c2ccccc2)N1/N=C/c1ccccc1 (stereo not drawn)	8
COc1ccc(NC(=O)c2cc(-c3ccc(OC)cc3OC)nc3ccccc23)c(OC)c1	4
O=C1CC(c2ccccc2)CC2=C1C(c1cccnc1)Nc1ccc(C(=O)c3ccccc3)cc1N2 (stereo not drawn)	102*
CCOc1ccc(/C=N\NC(=O)C2CC(=O)N(c3ccc(Br)cc3)C2)cc1 (stereo not drawn)	2
O=C(c1ccccc1)N1CCN(Cc2cccc(Oc3ccccc3)c2)CC1	59*
O=C(c1ccc(Br)cc1)c1ccc2c(c1)OCCCO2	14
O=C1S/C(=C\c2ccc(-c3ccc([N+](=O)[O-])cc3)o2)C(=O)N1c1ccccc1	-2
O=C(c1ccc([N+](=O)[O-])cc1)N1CCN(CCCc2ccccc2)CC1	-1
O=C(COc1ccc2ccccc2c1)Nc1cccc(NC(=O)c2ccc(Cl)cc2Cl)c1	50*
O=C1CC(c2ccccc2)CC2=C1C(c1ccc(OCc3ccccc3)cc1)Nc1ccccc1N2 (stereo not drawn)	-1
COC(=O)c1ccc2c(c1[N+](=O)[O-])C(=O)c1ccccc1C2=O	11
SMILES	ER stress death
CN1C(=O)/C(=C\c2ccc(OS(=O)(=O)c3ccccc3[N+](=O)[O-])cc2)SC1=S	-2
CCOc1ccccc1NC(=O)c1c(NC(=O)c2cccc(F)c2)sc2c1CCCCC2	53*
COc1cc(CN2CCN(C(=O)c3ccc(-c4ccccc4)cc3)CC2)cc(OC)c1OC	75*
COc1ccc(C2CC(=O)C3=C(C2)Nc2ccccc2NC3c2ccc(OC(C)=O)c(OC)c2)cc1OC (stereo not drawn)	3
CCOC(=O)/C(=N/O)C1=NC2(CCCCC2)Cc2ccccc21	3
CSc1ccc(C2Nc3ccccc3NC3=C2C(=O)CC(c2ccccc2)C3)cc1 (stereo not drawn)	91*
COc1ccc(OCC(=O)NCCOc2ccccc2)cc1	-2
CSc1ccc(Cl)c(C(=O)Nc2c(C)n(C)n(-c3ccccc3)c2=O)c1	5
COc1ccccc1N1C(=O)C(=Cc2cccn2C)C(=O)NC1=S	-2
O=C(NCCN1CCN(C(=O)c2ccc(Cl)cc2Cl)CC1)c1ccc(Cl)cc1Cl	8
Cc1ccc2nc(/C(C#N)=C\c3ccc(Br)cc3)[nH]c2c1	2
CCC1CCc2c(sc(NC(=O)c3ccccc3[N+](=O)[O-])c2C(=O)OC)C1 (stereo not drawn)	6
O=C(CCc1n[nH]c(=O)[nH]c1=O)N/N=C/c1c[nH]c2ccccc12	5
COc1ccccc1OCCNC(=O)c1ccc(Oc2ccccc2)cc1	52*
O=C(O)C1C2C=CC(O2)C1C(=O)N1CCN(C(c2ccccc2)c2ccccc2)CC1 (stereo not drawn)	-3
COc1ccc(C(=O)N2CCN(Cc3cc(OC)c(O)c(OC)c3)CC2)cc1	-4
COC(=O)C1=C(C)NC2=C(C(=O)CC(c3ccccc3)C2)C1c1ccc(Cl)cc1 (stereo not drawn)	0
CCCCNCCCCCOc1c(Cl)cccc1Cl	-8
O=C1CC(c2ccccc2)CC2=C1C(c1c(F)cccc1Cl)Nc1ccccc1N2 (stereo not drawn)	105*
CCn1c2ccccc2c2cc(CN3CCN(Cc4ccc(OC)c(OC)c4OC)CC3)ccc21	-4
COc1cc(OC)c(OC)cc1CN1CCN(C(=O)c2ccc(OC)c(OC)c2)CC1	2
CC(C)OC(=O)c1ccc(NC(=O)COc2ccc(Cl)cc2)cc1	10
Cc1cccc(NC(=O)/C=C(\C(=O)O)c2ccc(Cl)cc2)c1C	7
COc1cc(C(=O)N2CCN(Cc3ccccc3C(F)(F)F)CC2)cc(OC)c1OC	8
Cc1cnnn1-c1ccc(C(=O)/C=C\c2ccco2)cc1	19
SMILES	ER stress death
O=C(c1cccc(F)c1)N1CCN(Cc2cccc(Oc3ccccc3)c2)CC1	60*
COc1ccccc1C(=O)N1CCN(Cc2ccccc2[N+](=O)[O-])CC1	3
O=C1CC(c2ccccc2)CC2=C1C(c1cccnc1)N(C(=O)c1ccccc1)c1ccccc1N2 (stereo not drawn)	79*
O=C1C(Cl)=C(Nc2ccc(F)cc2)C(=O)N1c1cccc(Cl)c1	3
CCc1cc(=O)oc2cc(OCc3ccc(Br)cc3)ccc12	10
CCC(=O)N1c2ccccc2NC2=C(C(=O)CC(C)(C)C2)C1c1ccc(C#N)cc1 (stereo not drawn)	-3
CCCn1c(/N=C(\C)c2cc(Cl)ccc2O)nc2ccccc21	8
COc1ccc(Cc2noc(-c3ccc(Br)cc3)n2)cc1	-1
CCOc1cc(C2Nc3ccccc3NC3=C2C(=O)CC(c2ccc(OC)cc2)C3)cc(Cl)c1O (stereo not drawn)	112*
O=C(C(c1ccccc1)c1ccccc1)N1CCN(Cc2ccncc2)CC1	-2
C=CCn1c2ccccc2c2nnc(SCC(=O)N=C3NC(=O)CS3)nc21	7
COc1ccc(C(=O)/C=C/c2ccccc2F)cc1OC	3
Cc1[nH]c2ccccc2c1C=Nc1ccccc1C(=O)Nc1ccccc1	-6
CC(=O)CC(=O)Nc1cc(Cl)ccc1C	65*
O=C1CCCC2=C1C(c1cccnc1)Nc1ccc(C(=O)c3ccccc3)cc1N2 (stereo not drawn)	9
COc1ccc(OC)c(NC(=O)CN(CCc2ccccc2)S(=O)(=O)c2ccccc2)c1	13
COc1cc(C(=O)Nc2ccc(S(=O)(=O)Nc3ncccn3)cc2)c(Br)c(OC)c1OC	2
CC(C)(C)C1CCc2c(sc(NC(=O)c3ccncc3)c2C(N)=O)C1 (stereo not drawn)	6
O=C1NC(=O)N(c2ccc(Cl)cc2)C(=O)/C1=C\c1ccc(-c2ccc(C(=O)O)c(Cl)c2)o1	7
COc1ccc(C(=O)N2CCN(Cc3cccc(Cl)c3)CC2)cc1	5
COc1ccc(C2CC(=O)C3=C(C2)Nc2ccccc2NC3c2ccc(F)c(Br)c2)cc1 (stereo not drawn)	15
O=C(Nc1ccc(F)c(F)c1)C1CC1c1ccccc1 (stereo not drawn)	-3
Cc1cc(Cl)cc(C)c1OCCCCCCn1ccnc1	55*
COc1ccc(C2CC(=O)C3=C(C2)Nc2ccccc2NC3c2cccc(O)c2)cc1 (stereo not drawn)	-4
CCOc1cc(/C=C2/C(=N)N3N=C(CC)SC3=NC2=O)ccc1OC(=O)c1cccc([N+](=O)[O-])c1	-2
C#CCOc1ccc(/C=C2\C(=O)NC(=O)N(c3cc(C)cc(C)c3)C2=O)cc1OC	9
CCOc1cc(C2Nc3ccccc3NC3=C2C(=O)CC(c2ccc(OC)cc2)C3)ccc1OC(=O)C1CC1 (stereo not drawn)	2
COc1ccc(-c2nc(-c3ccc(O)cc3)[nH]c2-c2ccc(OC)cc2)cc1	-10
CCn1c2ccccc2c2cc(CN3CCN(C(=O)c4cccs4)CC3)ccc21	133*
COc1ccc(CCN=CC2=C(O)CC(c3ccccc3)CC2=O)cc1OC (stereo not drawn)	8
